This is an account of results in ChEMBL document CHEMBL1961873, “Compounds: GSK PKIS; Assays: Nanosyn kinase panel” (2012).

MAP kinase-activated protein kinase 3 (Homo sapiens), sequence (Q16644 whole entry, looked up): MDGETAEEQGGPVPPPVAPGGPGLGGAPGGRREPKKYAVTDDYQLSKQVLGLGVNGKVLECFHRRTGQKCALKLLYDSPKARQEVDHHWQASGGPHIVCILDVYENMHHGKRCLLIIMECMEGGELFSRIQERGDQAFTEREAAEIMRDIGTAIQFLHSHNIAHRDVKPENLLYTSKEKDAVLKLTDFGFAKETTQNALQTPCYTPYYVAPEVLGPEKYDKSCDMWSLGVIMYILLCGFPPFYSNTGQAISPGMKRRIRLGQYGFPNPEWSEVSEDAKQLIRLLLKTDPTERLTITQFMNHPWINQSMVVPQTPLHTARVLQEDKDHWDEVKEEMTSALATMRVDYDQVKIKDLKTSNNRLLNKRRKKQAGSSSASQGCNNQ

One assay concerns the target MAP kinase-activated protein kinase 3 (Homo sapiens) (UniProt Q16644). The conditions noted are these: at 1 µM.
As for `COc1cccc(COc2cc(-n3cnc4ccccc43)sc2C(N)=O)c1`, the inhibition turned out to be 3.61%.
In the case of `COc1cc(C=NNc2ncnc3c2cnn3Cc2ccccc2)ccc1O`, the inhibition was -1.92%.
As to `CCn1c(-c2nonc2N)nc2c(C#CC(C)(C)O)nc(O[C@@H](CN)c3ccccc3)cc21`, the inhibition is -0.47%.
On to `COc1cc2c(cc1Nc1nc(Nc3ccsc3C(N)=O)c3cc[nH]c3n1)N(C(=O)CN(C)C)CCC2`, for which the inhibition stood at 6.01%.
On to `NS(=O)(=O)c1ccc(N/C=C2\C(=O)Nc3ccc4ncsc4c32)cc1`, for which the inhibition came to 10.4%.
As to `Nc1nonc1-c1nc2cnccc2n1C1CCCCC1`, the inhibition is -2.76%.
With `COc1cccc(-n2ncc3c(N/N=C/c4ccncc4)ncnc32)c1`, the inhibition was determined as 4.56%.
`Cc1cc(-c2ccco2)cc(C)c1/C=C/c1cncc(-c2nn[nH]n2)c1`: the inhibition was 1.25%.
On to `CCn1c(-c2nonc2N)nc2c(C#CC(C)(C)O)ncc(OCC3CCNCC3)c21`, for which the inhibition was determined as 1.31%.
Consider `Fc1ccc(-c2ncn(C3CCNCC3)c2-c2ccnc(Oc3ccccc3)n2)cc1`, for which the inhibition was determined as 33.4%.
For the molecule `NS(=O)(=O)c1ccc(-c2ccc3c(NC(=O)C4CC4)n[nH]c3c2)cc1`, the inhibition is 2.69%.
Turning to `CCn1c(-c2nonc2N)nc2c(C#CCN)ncc(OCCCN)c21`, the inhibition is -0.66%.
Turning to `NC(=O)c1sc(-n2cnc3cc(C(F)(F)F)ccc32)cc1OCc1ccccc1Br`, the inhibition was -0.9%.
For the molecule `CCn1c(-c2nonc2N)nc2c(C#CC(C)(C)O)ncc(OC[C@@H]3CCCN3)c21`, the inhibition is -0.82%.

For the next assay, the target named is Serine/threonine-protein kinase MARK1 (Homo sapiens) (UniProt Q9P0L2). The conditions noted are these: at 0.1 µM.
Serine/threonine-protein kinase MARK1 (Homo sapiens), sequence (Q9P0L2 whole entry, looked up): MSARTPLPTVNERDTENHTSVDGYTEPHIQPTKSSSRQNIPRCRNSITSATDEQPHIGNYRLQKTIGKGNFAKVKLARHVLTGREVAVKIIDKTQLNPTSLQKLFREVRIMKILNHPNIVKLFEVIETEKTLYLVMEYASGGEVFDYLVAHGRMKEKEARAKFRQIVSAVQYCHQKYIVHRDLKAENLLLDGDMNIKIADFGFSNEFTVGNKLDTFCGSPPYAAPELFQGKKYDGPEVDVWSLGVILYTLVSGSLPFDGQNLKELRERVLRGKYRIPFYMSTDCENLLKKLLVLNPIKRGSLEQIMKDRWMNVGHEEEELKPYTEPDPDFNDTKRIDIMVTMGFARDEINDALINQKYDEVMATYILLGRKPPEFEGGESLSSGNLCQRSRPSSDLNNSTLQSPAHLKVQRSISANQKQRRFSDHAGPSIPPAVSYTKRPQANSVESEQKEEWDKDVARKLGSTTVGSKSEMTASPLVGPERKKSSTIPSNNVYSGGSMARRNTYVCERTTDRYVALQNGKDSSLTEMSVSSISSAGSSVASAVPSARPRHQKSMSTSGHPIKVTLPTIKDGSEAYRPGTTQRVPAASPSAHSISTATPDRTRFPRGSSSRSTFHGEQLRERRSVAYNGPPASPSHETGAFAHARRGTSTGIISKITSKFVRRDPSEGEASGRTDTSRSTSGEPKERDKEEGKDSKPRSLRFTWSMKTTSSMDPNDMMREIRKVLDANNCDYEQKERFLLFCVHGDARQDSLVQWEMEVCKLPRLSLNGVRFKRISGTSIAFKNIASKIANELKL
For the molecule `COc1cccc(COc2cc(-n3cnc4ccccc43)sc2C(N)=O)c1`, the inhibition amounted to 0.58%.
On the same count and under the same terms, the figure for `COc1cc(C=NNc2ncnc3c2cnn3Cc2ccccc2)ccc1O` is -0.6%; for `CCn1c(-c2nonc2N)nc2c(C#CC(C)(C)O)nc(O[C@@H](CN)c3ccccc3)cc21` it is 77.2%; for `COc1cc2c(cc1Nc1nc(Nc3ccsc3C(N)=O)c3cc[nH]c3n1)N(C(=O)CN(C)C)CCC2` it is 2.48%.
Regarding `NS(=O)(=O)c1ccc(N/C=C2\C(=O)Nc3ccc4ncsc4c32)cc1`, the inhibition was found to be 13.6%.
The same measure, in the same setting: the figure for `Nc1nonc1-c1nc2cnccc2n1C1CCCCC1` is 2.89%; for `COc1cccc(-n2ncc3c(N/N=C/c4ccncc4)ncnc32)c1` it is 4.99%.
With `Cc1cc(-c2ccco2)cc(C)c1/C=C/c1cncc(-c2nn[nH]n2)c1`, the inhibition was found to be 1.07%.
On to `CCn1c(-c2nonc2N)nc2c(C#CC(C)(C)O)ncc(OCC3CCNCC3)c21`, for which the inhibition stood at 15.5%.
The same measure, in the same setting: the figure for `Fc1ccc(-c2ncn(C3CCNCC3)c2-c2ccnc(Oc3ccccc3)n2)cc1` is 0.45%; for `NS(=O)(=O)c1ccc(-c2ccc3c(NC(=O)C4CC4)n[nH]c3c2)cc1` it is 1.75%.
The same measure, in the same setting: the figure for `CCn1c(-c2nonc2N)nc2c(C#CCN)ncc(OCCCN)c21` is 4.42%; for `NC(=O)c1sc(-n2cnc3cc(C(F)(F)F)ccc32)cc1OCc1ccccc1Br` it is 1.79%.
Same read-out and setting: then `CCn1c(-c2nonc2N)nc2c(C#CC(C)(C)O)ncc(OC[C@@H]3CCCN3)c21`, with 13.8%.

By inhibition is commonly meant the relative decrease from the control value, in per cent.
